Holding throughout (test): NCI-60 one-dose screen, 48 h (100 = growth as untreated, 0 = no growth, -100 = all killed)
Holding throughout (conditions): 10 µM

In assay [1] the test system is NCI-H23 lung.
The subject of assay [2] is NCI-H322M lung.
Assay [3] concerns HOP-62 NSCLC.
Assay [4] concerns NCI-H460 lung.
Assay [5] deals with HOP-92 NSCLC.
Assay [6] relates to NCI-H522 lung.
Assay [7] deals with A549/ATCC NSCLC.
The test system of assay [8] is 786-0 renal.
Assay [9] relates to COLO 205 colon.
Assay [10] has as its system DU-145 prostate.
Assay [11] deals with K-562 leukemia.
Assay [12] concerns MALME-3M melanoma.
The test system of assay [13] is MDA-MB-231 breast.
Assay [14] concerns RXF 393 renal.
In assay [15] the test system is SF-268 CNS.
Assay [16] has as its system SF-295 CNS.
The subject of assay [17] is SF-539 CNS.
Assay [18] has as its system UACC-257 melanoma.
The subject of assay [19] is M14 melanoma.
The subject of assay [20] is NCI-H226 lung.

Experimental findings from PubChem BioAssay (NCI) are described below.

The panel holds about 83,000 compounds, 20% with a hit somewhere; the sample as a whole holds those more often.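 Treatment: one concentration, 48 hours, 96-well format. Scoring: percent growth, with anything below 10 considered active.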 A number with no mark means an inactive call. Calls of active or inactive are those of the source.

In the case of `COc1cc(C2c3cc4c(cc3C3OC(=O)C2C3CO)OCO4)cc(OC)c1OC` (stereo not given), the growth in [1] is 14.7%; in [2], 36.9%; in assay [3] it was 28.5%; in assay [4], 0.82% (active); in [5] it was 45.7%; in assay [6] it was -30.5% (active). The growth in assay [7] was 14.9%; in assay [8], 14.4%; in assay [9], -92.4% (active); in assay [10], -41.5% (active); in assay [11] it was 8.48% (active); in assay [12], 50.3%. Also, the growth was 30.3% in assay [13]; 57.9% in assay [14]; 30.3% in assay [15]; 3.2% (active) in [16]; -7.04% (active) in assay [17]; 57% in assay [18]. Besides, the growth in assay [19] was 12.1%.
On to `CC1C(=O)c2ccccc2CC1C(=O)O` (stereo not given), for which the growth in [1] is 96.8%; in assay [2], 99.5%; in [3], 105%; in assay [4] it was 122%; in [5], 101%; in [7], 93.8%. In addition, the growth in assay [8] is 110%; in assay [9], 105%; in [10], 135%; in assay [11] it was 103%; in [13], 109%; in assay [14] it was 120%. The growth in [15] is 130%; in [17] it was 101%; in [18] it was 92.8%; in [19], 113%.
As for `O=S(=O)(Cc1ccccc1)c1ccccc1`, the growth in assay [1] is 105%; in [2], 118%; in [3], 104%; in assay [5], 105%; in assay [6], 104%; in assay [7], 98.6%. The growth in assay [8] is 101%; in [9], 112%; in assay [10] it was 107%; in assay [11], 103%; in [12], 106%; in assay [13], 121%. The growth is 102% in assay [14]; 101% in assay [15]; 97.7% in [17]; 107% in assay [18]; 104% in assay [19].
For `CC(=Nc1ccccc1)C1=C(O)C(Cc2cccc(F)c2)NC1=O` (stereo not given), the growth was 17.1% in assay [1]; 31.8% in assay [2]; 28.9% in assay [3]; 6.19% (active) in assay [4]; 41.2% in [5]; -34.5% (active) in [6]. In addition, the growth in assay [7] was 14.3%; in assay [8] it was 15.3%; in assay [9], -55.5% (active); in assay [10], -37.9% (active); in assay [11], 5.47% (active); in assay [12], 39.8%. Besides, the growth in [13] was 25.9%; in [14], 41.7%; in assay [15], 31.1%; in [16], -5.61% (active); in assay [17] it was -17.5% (active); in assay [18], 40.6%. Besides, the growth in [19] is 7.5% (active).
Regarding `CC(=O)c1ccc(N=C(C#N)C2=C(O)c3ccccc3C2=O)cc1`, the growth in [1] was 104%; in assay [2], 100%; in assay [3] it was 100%; in [4], 101%; in assay [6], 78.6%; in [8], 103%. In addition, the growth in [9] was 111%; in assay [10] it was 113%; in assay [11], 85.5%; in assay [12] it was 114%; in [13] it was 106%; in assay [15] it was 101%. The growth in assay [16] is 102%; in assay [17] it was 107%; in assay [18], 94.2%; in assay [19] it was 105%.
For `O=c1[nH][nH]c(=O)c2cc([N+](=O)[O-])ccc12`, the growth is 101% in [1]; 123% in [2]; 102% in assay [3]; 107% in assay [5]; 90.6% in assay [6]; 108% in [7]. Further, the growth in [8] was 106%; in assay [9], 99.6%; in assay [10], 126%; in assay [11] it was 98.9%; in assay [13], 106%; in assay [14] it was 109%. Also, the growth in assay [15] was 111%; in assay [16] it was 117%; in [17] it was 108%; in assay [18], 110%; in assay [19], 99.9%.
As to `Cn1cnc2nc(Cl)nc(Cl)c21`, the growth in assay [1] was 40.6%; in assay [2], 34.1%; in assay [3] it was 8.69% (active); in assay [4], -9.25% (active); in [5] it was 31.3%; in assay [7] it was 17.2%. Besides, the growth is 4.6% (active) in assay [8]; -29.3% (active) in assay [9]; -24% (active) in assay [10]; 25.5% in assay [11]; 55.6% in assay [12]; 20.9% in assay [13]. Also, the growth was 30.6% in [14]; 22.1% in assay [15]; 16.3% in [16]; 2.85% (active) in [17]; 60% in [18]; -15.6% (active) in assay [19].
Take `CCOc1ccc(Br)cc1/C=N\N=C\c1cc(Br)ccc1OCC`: the growth in assay [20] is 97.6%; in assay [2], 111%; in assay [3] it was 108%; in assay [4], 103%; in assay [6] it was 104%; in assay [7] it was 104%. For the same compound, the growth was 105% in [8]; 119% in assay [9]; 102% in [10]; 95.3% in [11]; 105% in [12]; 108% in assay [13]. In addition, the growth is 145% in assay [14]; 97.6% in assay [15]; 100% in assay [16]; 101% in assay [17]; 92.7% in [18]; 98.6% in assay [19].
In the case of `CCn1c(=O)n(C)c2c(=O)n(C)c(=O)n(C)c21`, the growth in assay [1] was 98.9%; in assay [2] it was 105%; in assay [3], 97.2%; in assay [4], 112%; in assay [5] it was 102%; in [6] it was 96.1%. Besides, the growth is 101% in assay [7]; 109% in [8]; 101% in assay [9]; 107% in [11]; 110% in [13]; 109% in assay [14]. Besides, the results for the growth in assay [17], in [18] and in [19] were 106%, 99% and 101%, respectively.
`CNc1nc(NC)c2cn[nH]c2n1`: the growth was 104% in assay [1]; 116% in assay [2]; 104% in assay [3]; 109% in assay [4]; 84.9% in assay [5]; 101% in [8]. Further, the growth is 95.6% in [9]; 113% in assay [10]; 104% in assay [11]; 108% in assay [13]; 101% in assay [14]; 114% in assay [15]. Further, the figures for the growth in assay [16], in assay [17] and in [19] were 98.4%, 103% and 102%, respectively.
